APP 5UTR inh: APP translation inhibition; SH-SY5Y APP 5'UTR-luciferase reporter, luminescence; inhibition, % at 2 µM; 190,000 compounds, 0.82% hits;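 active = inhibition above a set limit, derived from the sample mean plus 3 SD, cut at about 45% in these data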
BaF3 tox: reduces parental Ba/F3 cell viability, JAK2V617F counter-screen. CellTiter-Glo ATP luminescence. inhibition, % at 5.6 µM. 220,000 compounds, 1.1% hits. AID 1486;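 active = inhibition above a per-campaign cutoff, the mean inhibition of all tested compounds plus 3 SD, cut at about 27% in these data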;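 also: 0% = DMSO wells and 100% = JAK Inhibitor I control wells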
IEC-6 tox: counter-screen for KLF5 inhibitors: cytotoxicity in IEC-6 cells | 290,000 compounds, 0.78% hits | IEC-6 cytotoxicity, luminescence viability | inhibition, % at 5 µM;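 also: 0% = plate median of test compound wells and 100% = cytotoxic reference compound wells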
aSyn 5UTR inh: MLPCN primary screen, SNCA 5' untranslated region | 300,000 compounds, 0.82% hits | alpha-synuclein 5'UTR reporter, inhibitor activity | inhibition, % (tested at 7.5 µM) | AID 1813; in the data active = inhibition above about 60%;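 also: H4 neuroglioblastoma cells stably carrying SNCA 5'UTR luciferase fusion; 0% = DMSO wells and 100% = positive control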
KLF5 inhibitor: suppresses KLF5 promoter-driven expression. DLD-1 KLF5 promoter-luciferase reporter, luminescence. 290,000 compounds, 0.23% hits. inhibition, % at 5 µM;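 active = inhibition above a per-plate limit of that plate's mean compound inhibition plus 3 SD, cut at about 60% in these data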;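 also: 0% = DMSO wells and 100% = LY294002 at 200 µM; higher means less KLF5 promoter-driven luciferase light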
Ba/F3 V617F tox: loss of viability in JAK2V617F-driven Ba/F3 cells | Ba/F3 EpoR-JAK2V617F viability, ATP luminescence | inhibition, % at 5.6 µM | 220,000 compounds, 1.1% hits;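 active = inhibition above the campaign mean plus 3 SD over all tested compounds, cut at about 24% in these data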;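 also: cytokine-independent growth of Ba/F3 cells driven by EpoR plus mutant JAK2; 0% = DMSO-treated cells and 100% = JAK inhibitor I control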
IEC-6 cytotox cf: IEC-6 cytotoxicity, confirmation assay; AID 1907; inhibition, % at 5 µM; shares compounds with IEC-6 tox; 1,900 compounds, 63% hits; IEC-6 rat intestinal epithelial viability, luminescence;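 also: 0% = vehicle and 100% = reference cytotoxic drug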
Starred values were filed as active, the others as inactive. Rows were chosen to be rich in hits. Some 2.2% of all compounds tested hit in one or more screens of this group. Rule as the data show it, unless noted: active = inhibition above about 22%; inactive = the rest.

How did COc1ccc(C2=NN(C(=O)CCC(=O)O)C(c3ccc(F)cc3)C2)cc1 (configuration not stated) do in these assays?
IEC-6 tox: -2; aSyn 5UTR inh: -5; KLF5 inhibitor: -10

Results for CSc1ncc(Cl)c(C(=O)Nc2ccc(C)c(C)c2)n1 ?
IEC-6 tox: 2; aSyn 5UTR inh: 16; KLF5 inhibitor: -8

Results for OC(CNCCc1ccccc1)COc1ccc(OCC(O)CNCCc2ccccc2)cc1 (configuration not stated) ?
BaF3 tox: 9; IEC-6 tox: 26*; aSyn 5UTR inh: 107*; KLF5 inhibitor: -25; Ba/F3 V617F tox: 8; IEC-6 cytotox cf: 42*

Results for CCCCOC(=O)/C=C\C(=O)NC(N)=O ?
BaF3 tox: -8; IEC-6 tox: 0; aSyn 5UTR inh: -11; KLF5 inhibitor: -8; Ba/F3 V617F tox: 0

How did CCOC(=O)c1c(-c2ccc(F)cc2)csc1NC(=O)c1c(-c2ccccc2)noc1C do in these assays?
APP 5UTR inh: -7; BaF3 tox: 8; IEC-6 tox: -9; aSyn 5UTR inh: 54; KLF5 inhibitor: -36; Ba/F3 V617F tox: -3

Results for CCOc1ccc(C(C)=O)cc1COc1cccnc1[N+](=O)[O-] ?
IEC-6 tox: 28*; aSyn 5UTR inh: -45; KLF5 inhibitor: 31; IEC-6 cytotox cf: 24*

What do the screens show for `COc1ccc(CCn2c(N)c(C(=O)NCc3ccco3)c3nc4ccccc4nc32)cc1OC`?
APP 5UTR inh: 9; BaF3 tox: 3; IEC-6 tox: -3; aSyn 5UTR inh: -51; KLF5 inhibitor: -5; Ba/F3 V617F tox: -2

Results for Cc1[nH]c2ccccc2c1/C=N/Nc1nc(Nc2ccccc2)nc(N2CCOCC2)n1 ?
APP 5UTR inh: 20; BaF3 tox: 41*; IEC-6 tox: 76*; aSyn 5UTR inh: 7; KLF5 inhibitor: -36; Ba/F3 V617F tox: 32*; IEC-6 cytotox cf: 93*

How did O=C1C2C3C=CC(C3)C2C(=O)N1CCCCCCN1C(=O)C2C3C=CC(C3)C2C1=O (configuration not stated) do in these assays?
APP 5UTR inh: 12; BaF3 tox: 7; IEC-6 tox: -4; KLF5 inhibitor: -43; Ba/F3 V617F tox: 0

How did Cc1ccccc1-c1nc(CS(=O)(=O)CC(=O)NCc2ccco2)c(C)o1 do in these assays?
IEC-6 tox: -2; aSyn 5UTR inh: -3; KLF5 inhibitor: -31

Results for COc1cc(C(C[N+](=O)[O-])c2c(N)n(C)c(=O)n(C)c2=O)ccc1O (configuration not stated) ?
APP 5UTR inh: -2; BaF3 tox: 3; IEC-6 tox: -1; aSyn 5UTR inh: -15; KLF5 inhibitor: -15; Ba/F3 V617F tox: -1

What do the screens show for `Cc1ccc(/C=N/NC(=O)c2ccc3ccccc3c2)s1`?
IEC-6 tox: 82*; aSyn 5UTR inh: -132; KLF5 inhibitor: 48; IEC-6 cytotox cf: 50*

How did COc1ccc(S(=O)(=O)N2CCCCC2)cc1NCC(=O)Nc1ccc(C)cc1 do in these assays?
BaF3 tox: 9; IEC-6 tox: 32*; aSyn 5UTR inh: -12; KLF5 inhibitor: -10; Ba/F3 V617F tox: 3; IEC-6 cytotox cf: 18

What do the screens show for `O=c1c2ccccc2nc(SCCN2CCCCC2)n1CCc1ccccc1`?
APP 5UTR inh: 12; BaF3 tox: 12; IEC-6 tox: 22*; aSyn 5UTR inh: -50; KLF5 inhibitor: -11; Ba/F3 V617F tox: 8; IEC-6 cytotox cf: 9

How did CCCCS(=O)(=O)N1CCCC(C(=O)NCC2CCCO2)C1 (configuration not stated) do in these assays?
IEC-6 tox: 3; aSyn 5UTR inh: -1; KLF5 inhibitor: -50

What do the screens show for `CCOc1cc(/C=C(/NC(C)=O)C(=O)O)cc(Cl)c1OCc1ccc(Br)cc1`?
BaF3 tox: -2; IEC-6 tox: 26*; aSyn 5UTR inh: 0; KLF5 inhibitor: -20; Ba/F3 V617F tox: 4; IEC-6 cytotox cf: 2

How did CC(C)N1C(=O)S/C(=C/c2ccccc2OCc2ccc(C(=O)O)cc2)C1=O do in these assays?
APP 5UTR inh: -4; BaF3 tox: 8; IEC-6 tox: 1; aSyn 5UTR inh: 9; KLF5 inhibitor: -22; Ba/F3 V617F tox: -3

Results for O=C(NC1CCN(Cc2ccccc2)CC1)c1cccc(S(=O)(=O)Nc2ccc(Br)cc2)c1 ?
aSyn 5UTR inh: 4

High-throughput results from PubChem BioAssay.
